Molecules are shown by their SMILES. The panel holds about 83,000 compounds, 20% with a hit somewhere; the sample as a whole holds those more often.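 Each cell line was grown in a 96-well plate and treated with one concentration of compound for 48 hours. Values below 10 were considered active.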 Values without a mark were called inactive. Calls of active or inactive are those of the source.

Holding throughout (test): NCI-60 one-dose screen, 48 h (100 = growth as untreated, 0 = no growth, -100 = all killed)
The subject of one experiment is HCT-15 colon. The settings on record: 10 µM unless noted.
The test system of a further experiment is HT29 colon. Conditions: 10 µM unless noted.
The next experiment deals with SNB-19 CNS. The settings on record: 10 µM unless noted.
The subject of another experiment is U251 CNS. The settings on record: 10 µM unless noted.
A further experiment relates to PC-3 prostate. The settings on record: 10 µM unless noted.
In another experiment the test system is SK-MEL-5 melanoma. The settings on record: 10 µM unless noted.
The next experiment has as its system UACC-62 melanoma. The settings on record: 10 µM unless noted.
For a further experiment, the system named is LOX IMVI melanoma. Conditions: 10 µM unless noted.
The next experiment has as its system SK-MEL-28 melanoma. Conditions: 10 µM unless noted.
The subject of the next experiment is SK-MEL-2 melanoma. Conditions: 10 µM unless noted.
For another experiment, the system named is EKVX NSCLC. The settings on record: 10 µM unless noted.
For the next experiment, the system named is SN12C renal. The settings on record: 10 µM unless noted.
In a further experiment the test system is UO-31 renal. Conditions: 10 µM unless noted.
In the next experiment the test system is TK-10 renal. The settings on record: 10 µM unless noted.
A further experiment relates to ACHN renal. Conditions: 10 µM unless noted.
The next experiment relates to CAKI-1 renal. The settings on record: 10 µM.
The subject of a further experiment is A498 renal. Conditions: 10 µM unless noted.
The subject of the next experiment is CCRF-CEM leukemia. The settings on record: 10 µM unless noted.
The test system of the next experiment is MOLT-4 leukemia. The settings on record: 10 µM unless noted.

As for `CCNC(=NCCCN(C)C)N/C(N)=N/c1nc2ccccc2s1`, the growth was 77.4% in the experiment on HCT-15 colon; 69.9% in the experiment on HT29 colon; 90.1% in the experiment on SNB-19 CNS; 79.3% in the experiment on U251 CNS; 80.3% in the experiment on PC-3 prostate; 93.4% in the experiment with SK-MEL-5 melanoma. Further, the growth in the experiment with UACC-62 melanoma is 97.6%; with LOX IMVI melanoma, 73.5%; in the experiment with SK-MEL-28 melanoma, 93.1%; with SK-MEL-2 melanoma it was 92.9%; in the experiment on EKVX NSCLC it was 90.9%; with SN12C renal, 82%. In addition, the growth with UO-31 renal was 64.3%; with TK-10 renal, 100%; in the experiment on ACHN renal, 95.3%; with CAKI-1 renal, 65.1%; with A498 renal, 111%; with CCRF-CEM leukemia, 82.3%. In addition, in the experiment on MOLT-4 leukemia, the growth was 94.8%.
`NS(=O)(=O)c1ccc(Nc2nc(N/N=C/c3ccc(C(F)(F)F)cc3)nc(Nc3ccccc3)n2)cc1`: the growth is 31.3% in the experiment on HCT-15 colon; 11.4% in the experiment on HT29 colon; 33.8% in the experiment on SNB-19 CNS; 18.6% in the experiment with U251 CNS; 14.4% with PC-3 prostate; 34.5% with SK-MEL-5 melanoma. The growth with UACC-62 melanoma is 14.9%; in the experiment on LOX IMVI melanoma, 9.92% (active); with SK-MEL-28 melanoma, 27.2%; in the experiment on SK-MEL-2 melanoma, 28.7%; in the experiment with EKVX NSCLC, 53.7%; with SN12C renal it was 42.9%. Besides, the growth is 60.3% in the experiment with UO-31 renal; 64.3% with TK-10 renal; 39.6% with ACHN renal; 33.7% in the experiment with CAKI-1 renal; 39.6% in the experiment with A498 renal; 9.74% (active) with MOLT-4 leukemia.
Take `Oc1ccc(CSc2nnc(-c3ccncc3)n2-c2ccccc2)c2cccnc12`: the growth in the experiment with HCT-15 colon was 15.1%; with HT29 colon it was 96%; in the experiment with SNB-19 CNS, 12.7%; with U251 CNS it was 15.8%; in the experiment on PC-3 prostate it was 18.9%; in the experiment with SK-MEL-5 melanoma, 1.83% (active). For the same compound, the growth was -4.64% (active) with UACC-62 melanoma; 20.4% in the experiment with LOX IMVI melanoma; 29.4% in the experiment with SK-MEL-28 melanoma; 29.7% in the experiment on SK-MEL-2 melanoma; 48.2% with EKVX NSCLC; 11% with SN12C renal. The growth in the experiment with UO-31 renal is 9.11% (active); in the experiment with TK-10 renal it was 34.1%; with CAKI-1 renal, 15.7%; with A498 renal it was 44%; in the experiment on CCRF-CEM leukemia it was 13.1%; in the experiment on MOLT-4 leukemia, 20.1%.
On to `COc1cc2cc(Oc3ccc(NC(=O)Nc4cc(C(F)(F)F)cc(C(F)(F)F)c4)cc3)c(C)nc2cc1OCCN(C)C`, for which the growth in the experiment with HCT-15 colon was 103%; with HT29 colon, 120%; in the experiment with SNB-19 CNS, 103%; in the experiment on U251 CNS, 107%; in the experiment on PC-3 prostate, 110%; with SK-MEL-5 melanoma it was 102%. Further, the growth in the experiment on UACC-62 melanoma was 93.1%; in the experiment with LOX IMVI melanoma it was 108%; in the experiment on SK-MEL-28 melanoma, 110%; in the experiment with SK-MEL-2 melanoma, 113%; with EKVX NSCLC, 106%; in the experiment with SN12C renal it was 100%. Also, the growth with UO-31 renal was 89.5%; in the experiment with TK-10 renal it was 109%; in the experiment on ACHN renal it was 107%; with CAKI-1 renal, 93.4%; with A498 renal, 113%; in the experiment with MOLT-4 leukemia, 107%.
`C=CCn1c(SCC(=O)Nc2cccc(C(=O)/C=C/c3ccccc3Cl)c2)nc2ccccc2c1=O`: the growth in the experiment on HCT-15 colon was 75.4%; with HT29 colon, 75%; with SNB-19 CNS, 78.5%; in the experiment with U251 CNS it was 81.8%; with SK-MEL-5 melanoma it was 98.8%; in the experiment with UACC-62 melanoma, 83.4%. Further, the growth in the experiment on LOX IMVI melanoma was 79.5%; in the experiment on SK-MEL-28 melanoma it was 92.3%; with EKVX NSCLC, 94.7%; with SN12C renal, 91.5%; in the experiment on UO-31 renal it was 73%; in the experiment with TK-10 renal it was 110%. Moreover, the growth was 96.3% with ACHN renal, 79.2% in the experiment with CAKI-1 renal, 82.8% in the experiment on A498 renal and 93.8% with CCRF-CEM leukemia.
Regarding `CCc1ccc(NC(=O)N[C@@H](Cc2cccc(F)c2)C(=O)N[C@@H]2C(=O)N3CCC[C@H]3C(=O)N3CCCC[C@H]3C(=O)N[C@@H](CO)C(=O)N3C[C@H](C)C[C@H]3C(=O)O[C@H]2C)c(F)c1`, the growth was 15.1% in the experiment on HCT-15 colon; 36.1% in the experiment with HT29 colon; 28.1% with SNB-19 CNS; 30.9% in the experiment with U251 CNS; 17.5% in the experiment on PC-3 prostate; 0.508% (active) with SK-MEL-5 melanoma. Also, the growth in the experiment on UACC-62 melanoma was 27.2%; with LOX IMVI melanoma, 24.9%; in the experiment on SK-MEL-28 melanoma, 44.6%; with EKVX NSCLC, 34%; in the experiment with SN12C renal, 20.3%; in the experiment on UO-31 renal, 29.4%. Further, the growth with TK-10 renal is 61.1%; in the experiment on ACHN renal, 32.2%; in the experiment with CAKI-1 renal, 17.5%; in the experiment on CCRF-CEM leukemia, 37.7%; with MOLT-4 leukemia, 39.3%.
Take `C[C@H]1[C@H](C)CC[C@]2(COC(=O)c3cccnc3)CC[C@]3(C)C(=CC[C@@H]4[C@@]5(C)CCCNC(C)(C)[C@@H]5CC[C@]43C)[C@H]12`: the growth in the experiment with HCT-15 colon was 39.5%; in the experiment with HT29 colon, 45.5%; in the experiment on SNB-19 CNS, 88.6%; with U251 CNS, 64.4%; with PC-3 prostate it was 35.8%; with SK-MEL-5 melanoma, 56.4%. Moreover, the growth is 53.4% with UACC-62 melanoma; 75% with SK-MEL-28 melanoma; 98.6% with SK-MEL-2 melanoma; 89.7% with EKVX NSCLC; 67.6% in the experiment with SN12C renal; 59.3% in the experiment with UO-31 renal. Moreover, the growth was 79.9% in the experiment on TK-10 renal; 75.7% with ACHN renal; 61.5% in the experiment on CAKI-1 renal; 50.1% with CCRF-CEM leukemia; 44% in the experiment on MOLT-4 leukemia.
On to `O=C1[C@H]2Cc3c([nH]c4ccccc34)[C@@H](c3c(Cl)cccc3Cl)N2C(=O)CN1C1CCN(Cc2ccccc2)CC1`, for which the growth was 25.5% in the experiment on HCT-15 colon; 9.36% (active) in the experiment with HT29 colon; 89.6% in the experiment with SNB-19 CNS; 50.1% with U251 CNS; 84.6% with SK-MEL-5 melanoma; 72.5% in the experiment on UACC-62 melanoma. Moreover, the growth is -31.2% (active) in the experiment with LOX IMVI melanoma; 93.1% with SK-MEL-28 melanoma; 114% in the experiment with SK-MEL-2 melanoma; 96.2% in the experiment on EKVX NSCLC; 73.3% in the experiment with SN12C renal; 75.9% with UO-31 renal. The growth in the experiment with TK-10 renal is 46.2%; in the experiment with ACHN renal, 93%; in the experiment on CAKI-1 renal, 67.6%; in the experiment with A498 renal, 102%; in the experiment on CCRF-CEM leukemia it was 21.7%; in the experiment with MOLT-4 leukemia, 20%.
`Cc1cc(NS(=O)(=O)c2ccc(-c3cnc(C4CC4)o3)cc2)ccc1I`: the growth was 30.5% with HCT-15 colon; 14.2% in the experiment on HT29 colon; 40.1% in the experiment on SNB-19 CNS; 30.1% with U251 CNS; 22.7% with PC-3 prostate; 31.5% in the experiment with SK-MEL-5 melanoma. Moreover, the growth in the experiment on UACC-62 melanoma is 30.3%; with SK-MEL-28 melanoma, 62%; in the experiment on SK-MEL-2 melanoma, 63.3%; in the experiment on EKVX NSCLC, 42.6%; in the experiment with SN12C renal, 43.5%; in the experiment with UO-31 renal it was 48.7%. Further, the growth in the experiment on TK-10 renal was 75.6%; with ACHN renal, 45.1%; with CAKI-1 renal it was 39.3%; with CCRF-CEM leukemia, 19.1%; with MOLT-4 leukemia it was 40.8%.
For the compound `COc1ccc([C@@H]2[C@@H](O)C(=O)N2c2cc(OC)c(OC)c(OC)c2)cc1Cl`, the growth is 10.5% with HCT-15 colon; 12.8% in the experiment with HT29 colon; 30% in the experiment with SNB-19 CNS; 1.75% (active) in the experiment with U251 CNS; 17.5% in the experiment on PC-3 prostate; 0.0843% (active) in the experiment on SK-MEL-5 melanoma. The growth was 26.1% with UACC-62 melanoma; 18.5% in the experiment on LOX IMVI melanoma; 64.2% in the experiment on SK-MEL-28 melanoma; 52.4% in the experiment on EKVX NSCLC; 25.6% in the experiment with SN12C renal; 31.8% in the experiment with UO-31 renal. Also, the growth in the experiment with TK-10 renal was 89.4%; in the experiment on ACHN renal, 27.9%; in the experiment on CAKI-1 renal it was 30.6%; in the experiment on A498 renal, -16.9% (active); in the experiment on CCRF-CEM leukemia, 19.6%.
Consider `O=C(Nc1cccc(Cl)c1)Nc1nc2ccc(-c3cccc4ccccc34)cc2s1`, for which the growth in the experiment with HCT-15 colon was 34.1%; in the experiment with HT29 colon, 49.4%; with SNB-19 CNS, 56.4%; in the experiment on U251 CNS, 35.4%; in the experiment with PC-3 prostate, 24.9%; in the experiment with SK-MEL-5 melanoma, 54.4%. Besides, the growth in the experiment with UACC-62 melanoma was 42.3%; with SK-MEL-28 melanoma, 73.3%; with SK-MEL-2 melanoma, 82.6%; in the experiment with EKVX NSCLC, 56.4%; in the experiment on SN12C renal it was 53%; in the experiment with UO-31 renal it was 47.4%. For the same compound, the growth in the experiment on TK-10 renal is 74.7%; in the experiment with ACHN renal, 40.3%; in the experiment on CAKI-1 renal it was 37.9%; with MOLT-4 leukemia, 41.5%.
On to `CS(=O)c1nccc(-c2c(-c3ccc(F)c(OCc4ccccc4)c3)nc3sccn23)n1` (stereo not drawn), for which the growth in the experiment with HCT-15 colon was 74.8%; with HT29 colon, 89.5%; with SNB-19 CNS, 93.3%; in the experiment on U251 CNS, 105%; in the experiment on PC-3 prostate, 54.1%; with SK-MEL-5 melanoma, 100%. The growth in the experiment with UACC-62 melanoma is 93.6%; in the experiment on LOX IMVI melanoma, 81.7%; in the experiment on SK-MEL-28 melanoma it was 55.5%; in the experiment on EKVX NSCLC it was 83%; with SN12C renal, 97.4%; with UO-31 renal, 94.9%. For the same compound, the growth with ACHN renal was 82.6%; in the experiment on CAKI-1 renal it was 89.3%; in the experiment with A498 renal, 94.2%; in the experiment on CCRF-CEM leukemia, 76.4%; with MOLT-4 leukemia it was 32.2%.

(Values after PubChem BioAssay (NCI).)
